# Screening data from PubChem.
# HCMV antiviral: inhibitors of human cytomegalovirus | HFF cells, HCMV-luciferase reporter, 72 h; stronger effect = lower value | activity change, negative = inhibition, % at 57.5 µM | hit rate 4.5% among 410,000 | AID 1259415; in the data active = activity change below about -60%; inconclusive = no clear call, values can overlap the other calls; inactive = above about -39%
#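 HFF cells seeded 16 h at 37C, treated with compounds, infected with luciferase-reporter HCMV at MOI 1 PFU/cell; luciferase read at 72 h post infection, normalized to buffer-only and Salinomycin controls.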
# LASV entry inh: Lassa virus entry inhibition. hit rate 1.2% among 300,000. Potency, µM (top dose mostly 37.9 µM), for inactives: at the highest dose activity change, negative = inhibition, hits mostly inhibitors. Lassa virus pseudotype entry inhibition, cell reporter; calls by dose curve; tested in HEK293 cells; note: potency is the fitted concentration of half-maximal effect; nearly all actives have a fitted effect of over 50% in size
# FMDV inh: antivirals against foot and mouth disease virus; FMDV antiviral cell-based qHTS; Potency, µM (series often up to 57.9 µM), for the others: at the highest dose activity change, negative = inhibition, usual class: inhibitors; hit rate 1.2% among 410,000; AID 1159524; calls by dose curve; tested in HEK293T cells; note: read-out not given here; potency is the fitted concentration of half-maximal effect; nearly all actives have a fitted effect of over 45% in size
# MARV entry inh: Marburg virus entry inhibition. Potency, µM (doses to about 37.8 µM), without a hit: top-dose activity change, negative = inhibition, most hits filed as inhibitors. AID 540276. Marburg virus pseudotyped entry inhibition, cell reporter. hit rate 1.8% among 300,000; calls by dose curve; tested in HEK293 cells; note: potency is the fitted concentration of half-maximal effect
# Numbers without * were called inactive; ? = inconclusive; . = no result shown; [ ] = another dose, or the depositor's remark. Compounds with a hit are over-represented: about 6.2% of the library has one in this group of screens. % is set by controls: 0 for no effect and ±100 for the full control effect.
SMILES,HCMV antiviral,LASV entry inh,FMDV inh,MARV entry inh
COc1ccc2oc(-c3ccccc3)c(C(=O)N3CCOCC3)c2c1,24,2%,0%,5%
COc1cccc(/C=N/NC(=O)N/N=C/c2cccc(OC)c2O)c1O,-13,?,7%,4.5µM*
CCOC(=O)C(O)C1CCc2c([nH]c3ccc(C)cc23)C1=O (configuration not stated),29,11µM*,25%,?
CC(=O)c1cc(C(=O)Nc2ccc(C(=O)O)cc2)oc1C,-7,4%,-1%,?
Cc1nn(Cc2ccc(Cl)cc2Cl)c(C)c1NC(=O)c1nn(C)cc1Cl,-21,-24%,0%,?
Cc1sc2ncn3ncnc3c2c1C,?,-3%,-7%,1%
O=C(NNc1ccccc1[N+](=O)[O-])Nc1ccc(Cl)c(Cl)c1,18,-10%,-14%,?
O=C(OCCOc1cccc(Cl)c1)c1cc(S(=O)(=O)N2CCCCC2)ccc1N1CCOCC1,-88*,?,?,?
CC(=O)Oc1ccc(C(=O)Nc2cccc(-c3nnc(-c4ccco4)o3)c2)cc1,-39,?,-9%,11µM*
COc1ccc(C2CC(c3ccccc3)=NN2c2ccc(/C=N/NC(=O)c3ccncc3)cc2)cc1 (configuration not stated),9,-28%,0%,?
Cc1ccc(Cn2nnc3c(=O)[nH]c(C4CCN(S(=O)(=O)Cc5ccccc5)CC4)nc32)cc1,27,11µM*,20%,?
N#Cc1ccc(/C=N/NC(=O)c2cc(-c3cccs3)nc3ccccc23)cc1,-20,?,16%,6.3µM*
CC(C)N(C(=O)COC(=O)[C@@H]1CC(O)CN1S(=O)(=O)c1ccc(C(C)(C)C)cc1)C(C)C (some centres not stated),9,0%[46.1 µM],-14%,?
CCOC(=O)c1cc(S(=O)(=O)N2CCc3ccccc32)cn1C,-39,.,-3%,.
NNC(=O)C(=O)NCCCN1CCOCC1,?,.,9%,.
Cc1oc2cc3oc(=O)c(CC(=O)N4CCCCC4)c(C)c3cc2c1C,-71*,-2%[46.1 µM],23%,4%[46.1 µM]
CC#CC#Cc1cccc(=O)o1,-89*,.,-26%,.
Cc1c(C)n(C)c2ccc(C(=O)NCCCN(C)C3CCCCC3)cc12,30,.,?,.
COc1cc(C)c(C(=O)Oc2cc(C)c(C(=O)O)c(O)c2C)c(OC)c1C,3,.,-14%,.
COc1cccc(C(Nc2ccccc2)c2ccc3ccc(C)nc3c2O)c1 (configuration not stated),-36,.,-8%,.
COc1ccc2c(c1)[nH]c1c(=O)n(/N=C/C3C(C)C=C(C)CC3C)c(=O)[nH]c12 (configuration not stated),-24,-1%,0%,?
O=C(CN1C(=O)/C(=C2\SC(=S)N(C3CCS(=O)(=O)C3)C2=O)c2ccccc21)Nc1ccc(F)cc1 (configuration not stated),?,13%,13µM*,4%[46.1 µM]
CCOc1ccc(C(=O)Nc2cccc(C(=O)OCc3cc(=O)n4nc(C5CC5)sc4n3)c2)cc1,36,29%[46.1 µM],?,.
O=C(O)C(c1ccccc1)N1C(=O)/C(=C\c2ccc(-c3ccc(Br)cc3)o2)SC1=S (configuration not stated),-10,.,-9%,.
COc1ccc(-n2cc(CN(C)C3CCOCC3)c(-c3cccc(F)c3)n2)cc1,-24,?,-7%,?
SMILES,HCMV antiviral,LASV entry inh,FMDV inh,MARV entry inh
CSc1cnc2c(=O)n(C)c(=O)[nH]c2n1,96,2%,-18%,6%
CC(Oc1cc(-n2cnc3ccc(OC4CCN(C)CC4)cc32)sc1C(N)=O)c1ccccc1Cl (configuration not stated),.,0.2µM*,.,.
CCn1c(=O)c(C(=O)CC#N)c(N)n(Cc2ccccc2)c1=O,?,.,1%,2%
O=C(NCCc1ccc(Cl)cc1)C1CCC(CNc2nc(=S)[nH]c3ccccc23)CC1 (configuration not stated),-82*,-15%,-10%,?
c1ccc(Cc2nnc(-c3ccccc3)o2)cc1,-96*,-26%,-15%,?
COc1ccc(C(=O)O/N=C/c2c(C(F)(F)F)nn(C)c2SCc2ccccc2Cl)cc1,-82*,?,-19%,?
CC(/C=C/C=C/c1ccccc1)=N/NC(=O)CNc1ccc(C)cc1,9,?,38%,-21%
Nc1cnn(C2OC(CO)C(O)C2O)c(=O)n1 (configuration not stated),-64*,?,-20%,?
Cc1ccc(N(Cc2ccccc2)C(=O)CSC(C)C(=O)Nc2cc(C)on2)cc1 (configuration not stated),-64*,.,29%,.
COc1ccccc1OCc1ccc(C(=O)NC(C)(C)C)o1,16,-4%,?,-8%
NC(=O)c1sc2nc3c(c(-c4ccco4)c2c1N)CCC3,-73*,-14%,.,-18%
Oc1cc(NCCN2CCOCC2)cc2cccnc12,-87*,.,?,.
CCOc1cccc(/C=N/NC(=O)c2cc(C3CC3)[nH]n2)c1O,-90*,.,25%,.
CCC(C)(C)NC(=O)C(c1ccc(OC)cc1)N(Cc1ccccc1)C(=O)CCC(=O)Nc1cc(C)on1 (configuration not stated),-26,2%[46.1 µM],51%,?
Cc1ccc(-c2nnc(SCC(=O)N/N=C/c3ccc(C)s3)n2-c2ccccc2)cc1,-35,16µM*,0%,?
CC(=O)c1sc(-c2ccc(Cl)cc2)nc1C,-19,?,48%,?
O=C(/C(=N/N=C/c1ccc(O)c(O)c1O)c1ccccc1)c1ccccc1,14,8.9µM*,-27%,?
O=C(O)c1cc(N/N=C/c2ccc3c(c2)OCO3)ccc1Cl,98,?,14µM*,2.5µM*
Cc1ccc(/C=N/NC(=O)Cc2cccs2)o1,-74*,9%,5%,12%
Cc1cc(C)nc(SCc2cn3c(C)cccc3n2)n1,-12,-6%,14%,-4%
COc1cc2cc(Oc3ccc4ccc(=O)oc4c3)c(=O)oc2cc1O,-10,22%,-3%,2%
CN(C)S(=O)(=O)c1ccc(/C(O)=C2/C(=O)C(=O)N(Cc3cccnc3)C2c2ccncc2)cc1 (configuration not stated),-11,5%,4%,1%
COc1cc(C(=S)N2CCCCC2)ccc1O,22,10%,.,15%
COc1ccccc1C/C(N)=N/OC(=O)c1cccs1,65,10µM*,-6%,11µM*
CCOC(=O)CC(NC(=O)Cn1nnc(-c2ccc(Cl)cc2)n1)c1ccc(OC)cc1 (configuration not stated),-19,0%[46.1 µM],?,-26%[46.1 µM]
SMILES,HCMV antiviral,LASV entry inh,FMDV inh,MARV entry inh
O=C(NCCc1ccc(Cl)cc1)c1cc2c(s1)-c1ccccc1OC2,-23,.,0%,11%[46.1 µM]
O=C(O)c1ccc(N=Nc2c(O)[nH]c3cc(Cl)ccc23)cc1,193,.,15%,0%
CCOC(=O)c1sc(NC(=O)/C=C/c2ccc(F)cc2)nc1C,-30,8%,-3%,1%[46.1 µM]
O=[N+]([O-])c1ccc(N2CCOCC2)c2c1no[n+]2[O-],-101*,.,10µM*,.
COc1ccc2[nH]c3c(=O)n(/N=C/[C@H]4C(C)C=C(C)CC4C)c(=O)[nH]c3c2c1 (some centres not stated),-80*,-4%,?,-31%
O=C(O)CSCC(=O)Nc1ccc(C2CCCCC2)cc1,-92*,?,1.1µM*,?
